Assay outcomes (PubChem)
Only some compounds are listed: those with a hit (about 2.9% of all), similar ones and a draw of the others.
S1P4 antagonist: blocks the human S1P4 receptor; O95977; S1P4-expressing cells, antagonist mode, reporter read-out; inhibition, % at 4.98 µM; 0.26% of 220,000 active; AID 1510; in the data active = inhibition above about 29%;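 note: 0% = wells stimulated with agonist and 100% = vehicle wells without agonist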
HSF-1 act: increases HSF-1 driven luciferase reporter signal. NIH3T3-HGL HSF-1 luciferase reporter, MG132, 8 h; 100% = twice DMSO control signal. activation, % at 9 µM. 1.7% of 300,000 active;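 active = mean replicate activation of at least 50% with a set share of replicates each reaching 50%; inconclusive = only one of those two conditions met; inactive = mean below 50% and too few replicates reaching it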;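 note: 0% = median of the neutral control wells and 100% = twice that signal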
S1P3 antag-1: blocks the human S1P3 receptor; CHO S1P3 NFAT-BLA reporter, FRET fluorescence, antagonist mode; inhibition, % at 4.98 µM; 0.27% of 170,000 active; AID 485;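 active = inhibition above the plate cutoff, the mean inhibition of test wells on that plate plus 3 SD, cut at about 28% in these data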;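 note: cells challenged with S1P at its EC80 of 0.8 µM; blue over green emission ratio from cleaved BLA substrate after 4 h stimulation; 0% = S1P-stimulated wells and 100% = unstimulated DMSO-only wells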
S1P4 ag: human S1P4 receptor agonism; O95977; S1P4-expressing cell line, agonist reporter assay; activation, % at 4.98 µM; 0.35% of 220,000 active; in the data active = activation above about 11%;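 note: 0% = DMSO vehicle and 100% = reference agonist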
HSF1 inh: HSF1 inhibition | activity change, negative = inhibition, % at 7.5 µM (by protocol) | 0.77% of 300,000 active | NIH3T3-HGL HSE-luciferase, MG132-induced, luminescence 8 h; stronger effect = lower value;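 active = more than half of replicate wells show activity change below -50%, luminescence cut by over half; inconclusive = some wells, but at most half, below -50%; inactive = no replicate well below -50%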;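 note: luciferase reports HSF-1 transcriptional activity via heat shock element; 0% = median of DMSO wells and -100% = zero luminescence signal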
Hsp70 activator: Hsp70 transcriptional activation, primary screen; activation, % at 10 µM; AID 1203; 0.04% of 200,000 active; HeLa Hsp70 promoter luciferase reporter, luminescence; scaled: vehicle 0, proteasome-inhibitor control 100%;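 active = activation above the mean across all tested compounds plus 3 SD, cutoff set per campaign, cut at about 5.5% in these data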;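 note: 100% = MG132 at 30 µM as the positive control and 0% = DMSO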
S1P3 antag-2: confirmation of human S1P3 receptor antagonists. CHO S1P3 NFAT-BLA reporter, FRET, antagonist mode. shares compounds with S1P3 antag-1. 30% of 240 active. inhibition, % at 4.98 µM;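 active = inhibition above the hit threshold that was computed for the earlier primary screen, cut at about 30% in these data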;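 note: 0% = S1P-stimulated wells and 100% = unstimulated DMSO-only wells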
Hsp70 act dose: activates Hsp70 transcription in dose response; shares compounds with Hsp70 activator; calls only at 99 µM; HeLa hsp70.1pr-luc reporter, luciferase luminescence; 10% of 70 active; AID 1252;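 active = over 50% activation at some tested dose; inactive = under 50% activation at every tested dose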
S1P4 antag cf: confirmation of human S1P4 receptor antagonists. 71% of 520 active. shares compounds with S1P4 antagonist. AID 1524. S1P4-expressing cell line, antagonist mode, reporter read-out. inhibition, % at 4.98 µM; in the data active = inhibition above about 30%
S1P1 antagonist: human S1P1 antagonism as S1P4 antagonist counter-screen. shares compounds with S1P4 antagonist. cell-based S1P1 antagonist counterscreen, inhibition. inhibition, % at 4.98 µM. 37% of 520 active. AID 1564; in the data active = inhibition above about 40%;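 note: receptor stimulated with S1P near its EC80; 0% = agonist stimulated wells and 100% = vehicle only wells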
Target sequence (P21453 whole entry, looked up): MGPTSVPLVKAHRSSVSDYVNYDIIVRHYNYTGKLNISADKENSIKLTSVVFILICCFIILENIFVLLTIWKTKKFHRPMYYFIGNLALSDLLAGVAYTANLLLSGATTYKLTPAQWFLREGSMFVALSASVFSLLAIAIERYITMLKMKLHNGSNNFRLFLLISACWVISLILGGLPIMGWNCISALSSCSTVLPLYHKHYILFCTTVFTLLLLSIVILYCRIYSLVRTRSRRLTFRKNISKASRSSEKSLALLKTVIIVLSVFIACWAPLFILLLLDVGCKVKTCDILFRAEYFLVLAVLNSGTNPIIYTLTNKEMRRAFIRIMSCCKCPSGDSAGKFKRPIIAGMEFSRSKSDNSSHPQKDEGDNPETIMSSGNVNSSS
* marks the source's active call; other numbers are inactive results; i = inactive; ? = inconclusive; / = not tested or not shown; ! = not confirmed by another sample.

SMILES	S1P4 antagonist	HSF-1 act	S1P3 antag-1	S1P4 ag	HSF1 inh	Hsp70 activator	S1P3 antag-2	others
S=c1[nH]ccn1-c1ccccc1Cl	-3	-4	73*!	0	4	/	-13
COc1ccc(C2CC(=O)Nc3n[nH]c(-c4ccccc4)c32)cc1OC (stereo unspecified)	-4	11	-2	3	10	0	/
CC(=O)Nc1ccc(N(C(=O)Cc2c[nH]c3ccccc23)C(C(=O)NC2CCCCC2)c2ccco2)cc1 (stereo unspecified)	0	-2	0	-2	0	0	/
Clc1ccccc1C1=CC(c2ccco2)n2ncnc2N1 (stereo unspecified)	0	-2	32*	0	3	/	7
O=C(CCCOc1ccc(Cl)cc1Cl)NCCc1ccccn1	/	-8	/	/	-20	/	/
CC(=O)c1c(C)[nH]c(C(=O)NC(C)c2ccccc2)c1C (stereo unspecified)	-5	-13	38*	-3	-10	0	-11
Cc1ccc(NC(=O)C(OC(=O)c2ccccc2Cl)c2ccccc2)cc1Cl (stereo unspecified)	-16	13	29*	2	6	0	40*
FC(F)(F)c1cccc(NC(=S)NC(c2ccccc2)c2ccccc2)c1	5	0	45*	4	4	0	49*
CC(C)(C)NC(=S)N/N=C\c1ccc(-c2ccc([N+](=O)[O-])cc2)o1	45*	33	70*	-3	34	/	73*	S1P4 antag cf=83*;S1P1 antagonist=134*
CCN1C/C(=C/c2ccc(N3CCOCC3)cc2)C(=O)/C(=C/c2ccc(N3CCOCC3)cc2)C1	-1	9	5	-1	0	0	/
Cc1cccc(C(=O)Nc2c(C(=O)N(C)C)cnn2-c2ccccc2)c1	/	5	/	/	-1	/	/
CCCCCCCCCn1ccc(=N)cc1	-7	-25	30*	2	-4	/	3
COc1ccccc1N1CCN(C(=O)c2ccc3c(Cl)c4c(nc3c2)CCCC4)CC1	1	40	-6	1	25	0	/
c1ccc(C2=NNC(=NCc3ccc4c(c3)OCO4)SC2)cc1	-10	6	-11	2	10	0	/
O=C1S/C(=C/c2ccccc2)C(=O)N1CC(O)Cn1c2ccccc2c2ccccc21 (stereo unspecified)	-9	7	40*	0	-2	0	-18
Cc1ccc(S(=O)(=O)NCCc2nnc3ccc(SCC(=O)Nc4nc5ccccc5s4)nn23)cc1	-9	6	28*	-1	3	0	-5
COc1ccc(CNC(=O)[C@H](C)NC(=O)N2CCn3c2nc2ccccc23)cc1	/	6	/	/	-5	/	/
COc1ccc(C(C#N)N2CCC(c3ccccc3)=N2)cc1OC (stereo unspecified)	-15	-8	-4	2	0	0	/
CCOc1ccc(NC(=O)c2ccc(NC(=S)NC3CC3)cc2)cc1	-15	33	-5	3	20	9.4*	/	Hsp70 act dose=i
Cc1cccc(Nc2sc(C(=O)c3cc4cc(Cl)ccc4o3)c(N)c2C#N)c1	-1	2	28*	0	1	/	2
Cc1ccc(Cn2c(Sc3nccc(C)n3)nc3c2c(=O)[nH]c(=O)n3C)cc1	-7	32	/	1	8	0	/
CC(C)(C)c1cc(C(=O)Nc2ccc(F)cc2)n(Cc2ccc(F)cc2)n1	11	-11	30*	0	-13	/	24
C=CCOC(=O)c1sc(NC(=O)c2ccc(OC)cc2)nc1C	18	19	-18	-1	-9	0	/
C=CCSc1nccc(-c2nn(-c3ccc(C)cc3)ccc2=O)n1	-9	2	/	-2	-5	17*	/	Hsp70 act dose=i
COc1ccc(CN(Cc2cccn2C)C(=O)c2cc3cc(OC)ccc3[nH]2)cc1	16	19	-2	0	8	/	/
SMILES	S1P4 antagonist	HSF-1 act	S1P3 antag-1	S1P4 ag	HSF1 inh	Hsp70 activator	S1P3 antag-2	others
O=C(O)c1cccc(Cn2c(Cl)c(/C=N/NC(=O)c3cc4ccccc4cc3O)sc2=O)c1	-6	3	-4	0	-2	/	/
Oc1ccccc1/C=N/NC(=S)NC1CC2C=CC1C2 (stereo unspecified)	19	28	-7	1	10	/	/
O=C(NCc1ccco1)C(=S)N1CCCCC1	3	1	28*	2	-8	0	-10
COc1cc(/C=C2\SC(=O)N(c3ccc(O)cc3)C2=O)cc(OC)c1OC	-19	11	31*	3	-3	/	-1
COc1cccc(C2=CC(c3ccc(OC)c(OC)c3)NC(=S)N2)c1 (stereo unspecified)	15	5	-5	-1	2	/	/
CCCCNc1ccc2c3c(cccc13)C(=O)N(CCCC)C2=O	45*	46	47*	0	22	/	59*	S1P4 antag cf=67*;S1P1 antagonist=98*
COc1ccc(C(=O)NCc2ccc(-n3cccc3)cc2)cc1OC	-2	2	41*	1	-3	0	-15
CN(C)S(=O)(=O)Nc1cc(Cl)cc(Cl)c1	1	10	15	0	-9	0	/
Cc1cc(C)nc(SCC(=O)Nc2ccnc3ccccc23)n1	-11	3	30*	-1	1	0	8
Cc1cc(C(=O)OC(C(=O)Nc2ccc(C)c(Cl)c2)c2ccccc2)c(C)o1 (stereo unspecified)	1	9	53*	0	8	0	40*
CC(C)CNC(=O)c1cccc(NC(=O)Cc2ccc(Br)cc2)c1	-14	-3	30*	0	-4	0	-14
Cc1c(NC(=S)Nc2cccc(Cl)c2)c(=O)n(-c2ccccc2)n1C	1	4	1	1	-3	0	/
Cc1ccc2c(c1)N(CCCC(=O)NCCCN1CCCCC1)C(=O)CO2	/	-6	/	/	4	/	/
Nc1cnccc1C(=O)O	5	9	-11	0	-3	0	/
Cc1ccc(NC(=O)C(C)c2ccc([N+](=O)[O-])cc2)cc1Cl (stereo unspecified)	11	-17	49*	0	-11	-1	48*
COC(=O)c1scc2c(=O)cc(C(F)(F)F)[nH]c12	35*	3	32*	1	-6	/	24	S1P4 antag cf=69*;S1P1 antagonist=51*
CCCc1nc2c(=O)n(C)c(=O)nc-2n(C)n1	54*	/	72*	2	/	0	107*	S1P4 antag cf=89*;S1P1 antagonist=56*
COc1ccc(NS(=O)(=O)c2cccc(NC(=O)c3ccc(Cl)nc3)c2)cc1	12	-8	33*	-1	-5	0	11
